The source of these data is PubChem BioAssay (Tox21).

Calls of active or inactive are those of the source. Calls come from the whole dose curve; as a rule, active = well fitted curve in the direction sought with a large enough effect in the repeat runs; inconclusive = weak or mixed curves; inactive = flat fitted curve, though single readings scatter.

A short description of this test: qHTS assay to test for compound auto fluorescence at 590 nm (red) in HepG2 cells (AID 720674). To be noted: HepG2 autofluorescence, red 540/590 nm, 1 h; series mostly up to 91.3 µM. An excerpt:
U.S. Tox21 Program National Center for Advancing Translational Sciences [NCATS] NIH Chemical Genomics Center [NCGC] U.S. Environmental Protection Agency [EPA] National Institutes of Environmental Health Sciences [NIEHS] National Toxicology Program [NTP] U.S. Food and Drug Administration [FDA] Tox21 Assay Overview: Compound auto fluorescence often interferes with screening of the compound library against various biological targets and signaling pathways. Some of these compounds may have fluorophoric properties. Such properties may interfere with the assay outputs resulting in false positives and/or negatives. To decrease such complications and ensure the compound activities are relevant in terms of biological response, the Tox21 10K compound library was screened for auto fluorescence. From the fluorophores used as reporter signals in our screening assays, the auto fluorescence equivalencies of compounds against three fluorophores have been evaluated: Triamterene, Fluorescein and Rose Bengal sodium for blue, green and red fluorescence, respectively. The fluorescence intensities were measured using Excitation/Emission wavelengths at 405/460nm, 485/535nm and 540/590nm for blue, green and red labels, respectively. This assay includes the red fluorescence data.
Tox21 Assay Protocol Summary: 2,000 HepG2 cells in 5 uL of culture medium (MEM containing 10% FBS) per well were dispensed into black wall/clear bottom 1536-well plates using a Multidrop Combi Dispenser (ThermoFisher Scientific, Waltham, MA). The assay plates were incubated overnight at 37 C to allow cell attachment to the well bottom, followed by the transfer of 23 nL compound or DMSO vehicle by a pintool work station (Kalypsys , San Diego, CA). After the assay plates were incubated for 1 hr at 37 C and 5% CO2, fluorescence intensities in the assay plates were measured by an Envision (PerkinElmer, Shelton, CT) plate reader using three labels for measuring blue, green and red fluorescence at […] 460, 535 and 590 nm respectively.
A general note: In qHTS, concentration-response curves come from the screen itself.
Regarding `Nc1ccc([N+](=O)[O-])cc1[N+](=O)[O-]`, the outcome was inactive.

`C[C@@H]1CC[C@H]2[C@@H](C)C(=O)O[C@@H]3O[C@@]4(C)CC[C@@H]1[C@]32OO4`: the outcome was inactive.

Take `O=C1c2ccccc2C(=O)C1C(=O)C(c1ccccc1)c1ccccc1`: the result was inactive.

In the case of `COc1nn(C(=O)NS(=O)(=O)c2ccccc2OC(F)(F)F)c(=O)n1C`, the call was inactive.

As to `CCOP(=S)(OCC)SCSCC`, the compound was classed as inactive.

In the case of `O=[Se]=O`, the outcome was inactive.

On to `CC(C)=CCOc1c2occc2cc2ccc(=O)oc12`, for which the compound was classed as inactive.

Regarding `COCC(C)N(C(=O)CCl)c1c(C)csc1C` (stereo not given), the result was inactive.

On to `O=C(O)c1ccccc1C(=O)Nc1cccc2ccccc12`, for which the compound was called inactive.

Take `c1ccc(CN2CCNCC2)cc1`: the compound was classed as inactive.

For `C=CC(=O)NCNC(=O)C=C`, the outcome was inactive.

Regarding `CC(Cl)C(C)Cl` (stereo not given), the compound was classed as inactive.

`CC(=O)NC1CCSC1=O` (stereo not given): the result was inactive.

Regarding `C=CC(C)=O`, the outcome was inactive.

With `CCN(C)N=O`, the compound was classed as inactive.

With `O=C(Nc1ccccc1)Nc1ccnc(Cl)c1`, the compound was called inactive.

Take `Nc1ccc(N=Nc2ccc(-c3ccc(N=Nc4c(S(=O)(=O)O)cc5cc(S(=O)(=O)O)c(N=Nc6ccccc6)c(O)c5c4N)cc3)cc2)c(N)c1`: the call was inactive.

Take `COC(N)=O`: the compound was called inactive.

As to `CC(=O)[C@H]1CC[C@H]2[C@@H]3CC[C@H]4C[C@](C)(O)CC[C@]4(C)[C@H]3CC[C@]12C`, the outcome was inactive.

As to `CCC(C)(NC(=O)c1cc(Cl)c(C)c(Cl)c1)C(=O)CCl` (stereo not given), the result was inactive.

As for `CN1C[C@H](CNC(=O)OCc2ccccc2)C[C@@H]2c3cccc4c3c(cn4C)C[C@H]21`, the call was inactive.

In the case of `CCOP(=O)(OCC)O/C(=C/Cl)c1ccc(Cl)cc1Cl`, the compound was classed as inactive.

Turning to `C#CCOC(C(=O)OCCN(C)C)(c1ccccc1)c1ccccc1`, the compound was classed as inactive.

On to `CCBr`, for which the compound was called inactive.

Regarding `Cc1ccc2ccccc2c1`, the result was inactive.

For the compound `CC[C@H]1C[C@H]2[C@@H]3CCC4=CC(=O)CC[C@@H]4[C@H]3CC[C@]2(C)[C@H]1O`, the compound was classed as inactive.

Regarding `CCOC(=O)CBr`, the compound was called inactive.

`CC(=O)c1cc2c(cc1C)C(C)(C)C(C)CC2(C)C` (stereo not given): the compound was called inactive.

For `O=C(C(Cl)(Cl)Cl)C(Cl)(Cl)Cl`, the compound was called inactive.

For the compound `CCCCc1c(C)nc(NCC)nc1OS(=O)(=O)N(C)C`, the compound was called inactive.

For the compound `CCCCN(N=O)C(=N)N[N+](=O)[O-]`, the outcome was inactive.

Consider `CCC(Br)(CC)C(=O)NC(N)=O`, for which the result was inactive.

With `CCOC(=O)COc1cc(-c2nn(C)c(OC(F)F)c2Cl)c(F)cc1Cl`, the result was inactive.

For `ClP(Cl)(Cl)(Cl)Cl`, the result was inactive.

In the case of `Cc1ccc(-c2c(Cl)nc(C#N)n2S(=O)(=O)N(C)C)cc1`, the compound was classed as inactive.

In the case of `O=C(O)CC(Cl)C(=O)O` (stereo not given), the outcome was inactive.

`Clc1cc(Cl)c(Cl)c(Cl)c1`: the compound was classed as inactive.

`C=CC(=O)OCC(C)C`: the outcome was inactive.

As for `C(=NC1CCCCC1)=NC1CCCCC1`, the compound was classed as inactive.

Turning to `CO/C=C(/C(=O)OC)c1ccccc1COc1cccc(C(F)(F)F)n1`, the outcome was inactive.
